From PubChem BioAssay
Sampled rows, rich in hits. Any-hit rate of the full collection: about 1.8%.
GLP-1R inv ag = inverse agonists of human GLP-1 receptor | 410,000 tested, 1.6% active | HEK293 GLP-1R CRE-luciferase, luminescence, 24 h; GLP-1R form is constitutively active | Potency, µM (top dose mostly 38.3 µM), for the others: top-dose activity change, negative = inhibition, most hits filed as inhibitors | P43220; note: potency is the fitted concentration of half-maximal effect; % is set by controls: 0 for no effect and ±100 for the full control effect; nearly all actives have a fitted effect of over 55% in size
Target sequence (P43220 whole entry, looked up): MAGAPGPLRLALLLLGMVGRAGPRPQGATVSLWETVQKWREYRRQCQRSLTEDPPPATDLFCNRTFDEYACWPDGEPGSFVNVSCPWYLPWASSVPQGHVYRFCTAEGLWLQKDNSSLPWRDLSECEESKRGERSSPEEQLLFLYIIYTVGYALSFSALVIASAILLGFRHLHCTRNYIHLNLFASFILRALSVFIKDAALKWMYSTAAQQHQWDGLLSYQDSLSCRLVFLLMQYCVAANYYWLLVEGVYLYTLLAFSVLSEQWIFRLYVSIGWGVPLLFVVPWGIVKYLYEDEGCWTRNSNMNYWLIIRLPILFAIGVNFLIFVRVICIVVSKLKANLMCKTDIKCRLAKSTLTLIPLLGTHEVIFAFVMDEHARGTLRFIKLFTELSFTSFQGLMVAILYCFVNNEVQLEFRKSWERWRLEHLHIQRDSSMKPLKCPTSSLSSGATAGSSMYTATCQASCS
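Luminescence readout: a drop in cAMP-driven luciferase signal flags inverse agonism at a constitutively active GLP-1R stably expressed in HEK293. Compound exposure lasted 24 hr at 37 deg C, 5% CO2.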
GLP1R cytotox = cytotoxicity counter-screen for GLP-1 receptor inverse agonists; AID 624418; HEK293 cAMP-luciferase reporter cells, luminescence, 24 h; Potency, µM (top dose mostly 38.3 µM), for the others: at the top dose activity change, negative = inhibition, usual class: inhibitors; 410,000 tested, 0.13% active;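 note: loss of luciferase light is scored as toxicity; potency is the fitted concentration of half-maximal effect; % is set by controls: 0 for no effect and ±100 for the full control effect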
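Cells in DMEM/10% Nu serum/1% pen-strep, 1536-well format. Pre-incubated 12 h, dosed with 23 nL compound, incubated a further 24 h. Luciferase detection, 12 min at room temp, luminescence.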
GLP1R ag = GLP-1 receptor (human) agonism | P43220 | HEK293 GLP-1R CRE-luciferase, luminescence, 4-6 h; cells express a hypersensitive GLP-1R form | Potency, µM (highest dose often 45.6 µM), for the others: top-dose activation, usual class: activators | 380,000 tested, 0.007% active | AID 624172; note: potency is the fitted concentration of half-maximal effect; % of control where 0% means no effect
TSHR antag = human thyrotropin receptor antagonism. P16473. TSHR-expressing cells, TSH-stimulated cAMP HTRF, 2 h; stronger effect = lower value. activity change, negative = inhibition, % at 11.5 µM. 330,000 tested, 0.2% active;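 active = activity change below a set negative limit, meaning inhibition stronger than a set level, cut at about -70% in these data; inconclusive = activity change between two set negative limits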; note: % is set by controls: 0 for no effect and ±100 for the full control effect
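TSHR-expressing cells were treated with compounds, then stimulated with TSH at EC80 (4nM final) for 2 hours at 37 deg C. Cellular cAMP was measured by HTRF competition between lysate cAMP and cAMP-d2 for a cryptate-labelled anti-cAMP antibody.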
PTHR1 ag = PTHR1 (human) receptor agonism | 410,000 tested, 0.075% active | HEK293 GP2 PTHR1 cells, GloSensor cAMP luminescence, 1 h | Potency, µM (series often up to 115 µM), without a hit: top-dose activation, actives largely listed as activators | Q03431; note: potency is the fitted concentration of half-maximal effect; nearly all actives have a fitted effect of over 55% in size
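HEK-293-derived GP2 cells expressing PTHR1 and a GloSensor cAMP reporter, 3,000/well, plated overnight, given luciferin plus IBMX (each 0.5 mM as added) for 1 h at 37 °C, then compound for 1 h at 37 °C. Luminescence was read after 15 min at room temperature.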
An asterisk follows results filed as active. Unless noted, calls come from the whole dose curve; as a rule, active = well fitted curve in the direction sought with a large enough effect; inconclusive = small, poorly fitted or top-dose-only effect, or another doubt; inactive = no such curve, though single readings can be large; an effect the other way counts as inactive or inconclusive.

For O=C(Nc1ccc(Cl)cc1)Nc1ccc(Cl)c(C(F)(F)F)c1 the results were GLP1R ag -3.7%.
For COc1ccc(CCN2C(=O)C=CC2=O)cc1OC the results were GLP-1R inv ag inconclusive, GLP1R cytotox inconclusive, GLP1R ag -9.2% and PTHR1 ag -7.6%.
Screening CN(C(=O)CSc1nc2ccccc2n1Cc1cccc(C(F)(F)F)c1)c1ccccc1 returned GLP-1R inv ag 10µM*, GLP1R cytotox -18.0% and PTHR1 ag -16.1%.
COC(=O)c1ccc(NC(=O)N2CCc3c([nH]c4ccccc34)C2c2ccc(C)cc2)cc1 (centres undefined) was read as GLP-1R inv ag 4.47µM*, GLP1R cytotox -16.6% and PTHR1 ag inconclusive.
CCOc1ccc2oc(C(=O)N3CCN(c4ccccc4OCC)CC3)c(C)c2c1 was read as GLP-1R inv ag 11.2µM*, GLP1R cytotox -6.4%, GLP1R ag 1.0%, TSHR antag -12.9 and PTHR1 ag inactive.
`COc1ccc(/C=C/C(=O)Nc2ccc(Cl)c(Cl)c2)cc1OC` gave GLP-1R inv ag 8.91µM*, GLP1R cytotox inconclusive and PTHR1 ag -44.5%.
For Cc1cccc(Nc2nnc(-c3ccc(C)c(S(=O)(=O)N4CCN(C)CC4)c3)c3ccccc23)c1 the results were GLP-1R inv ag inconclusive, GLP1R cytotox 0.2% and PTHR1 ag inactive.
CC(=O)/C(=N/Nc1ccccc1[N+](=O)[O-])N1CCCc2ccccc21 was read as GLP-1R inv ag 10µM*, GLP1R cytotox inconclusive, GLP1R ag 20.7%, TSHR antag -11.1 and PTHR1 ag -7.7%.
COc1ccc(CN2CCN(Cc3nc4ccccc4s3)CC2CCO)c(C)c1C (centres undefined) was read as GLP-1R inv ag 7.94µM*, GLP1R cytotox inconclusive, GLP1R ag 7.0%, TSHR antag -4.7 and PTHR1 ag -49.6%.
`CCCCCCC(O)C/C=C/CCCCCCCC(=O)O` (centres undefined) gave GLP1R ag 3.3%.
`Cc1cccc2c1-c1sc(C(=O)NCCCN3CCCC(C)C3)cc1CO2` (centres undefined) gave GLP-1R inv ag inconclusive, GLP1R cytotox -3.0%, GLP1R ag 5.1%, TSHR antag -74.6* and PTHR1 ag -9.0%.
`CCOC(=O)C1CCN(C(=O)Cn2ncc3c([nH]c4ccc(C)cc43)c2=O)CC1` gave GLP-1R inv ag 13.0%, GLP1R cytotox -1.0% and PTHR1 ag inactive.
For COc1cc(NC(=O)c2ccc(-c3nc(CSc4ccccc4)c(C)o3)cc2)cc(OC)c1 the results were GLP-1R inv ag inconclusive, GLP1R cytotox -5.7% and PTHR1 ag -33.1%.
Screening Cc1ccc(OCc2cc(C(=O)NC3CCCCC3)no2)cn1 returned GLP-1R inv ag -27.7%, GLP1R cytotox 0.7%, GLP1R ag 8.2%, TSHR antag -109.0* and PTHR1 ag -46.7%.
Screening Cc1cccc(CS(=O)(=O)c2ncc(Cl)c(C(=O)NCc3ccc4c(c3)OCO4)n2)c1 returned GLP-1R inv ag 8.91µM*, GLP1R cytotox -8.3%, GLP1R ag -15.4%, TSHR antag 33.7 and PTHR1 ag -37.8%.
For CCc1ccc(OCC(=O)N(Cc2ccco2)Cc2ccccc2Cl)cc1 the results were GLP-1R inv ag 10µM*, GLP1R cytotox 8.6% and PTHR1 ag -89.4%.
For S=C(NC1CCCCC1)N(CCc1nc2ccccc2[nH]1)C1CCCC1 the results were GLP-1R inv ag 10µM*, GLP1R cytotox inconclusive, GLP1R ag -4.6%, TSHR antag -3.3 and PTHR1 ag -1.9%.
For CCOC(=O)c1cccc(NC(=O)c2cc(S(=O)(=O)N3CCCC3)cn2C)c1 the results were GLP-1R inv ag 0.4%, GLP1R cytotox 6.1% and PTHR1 ag -39.0%.
